Source: the supplement of paper PMC8728848
The full list was thinned out, with the strongest signals kept by preference.

How the values were obtained:
Assay in all cases: glycan array binding signal (z-score within array); higher = stronger binding
Conditions in all cases: glycan notation: IUPAC condensed, linker removed
GalNAc(a1-3)GalNAc = molecular target: GalNAc(a1-3)GalNAc
Procedure, shortened: (§1)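 Negative Z-scores can be read as non-binding. The Z-score is calculated within each array and then averaged across arrays of one protein sequence at different concentrations or buffers and across linkers. Arrays, 3228 in all, were curated from the Consortium for Functional Glycomics database and kept only where the protein sequence was available.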

GalNAc6S(b1-4)GlcNAc = molecular target: GalNAc6S(b1-4)GlcNAc
Procedure, shortened: as §1

Glc(b1-6)Glc = molecular target: Glc(b1-6)Glc
Procedure, shortened: as §1

[1] = molecular target: GlcNAc(a1-3)Gal(b1-4)GlcNAc
Procedure, shortened: as §1

[2] = molecular target: GlcNAc(a1-4)Gal(b1-4)GlcNAc(b1-3)Gal(b1-4)GlcNAc(b1-3)Gal(b1-4)GlcNAc
Procedure, shortened: as §1

[3] = molecular target: GlcNAc(a1-4)Gal(b1-4)GlcNAc(b1-3)Gal(b1-4)[Fuc(a1-3)]GlcNAc(b1-3)Gal(b1-4)[Fuc(a1-3)]GlcNAc
Procedure, shortened: as §1

[4] = molecular target: GlcNAc(b1-2)Man(a1-3)[GlcNAc(b1-2)Man(a1-6)]Man(b1-4)GlcNAc(b1-4)GlcNAc
Procedure, shortened: as §1

[5] = molecular target: GlcNAc(b1-3)Gal(b1-4)GlcNAc(b1-3)Gal(b1-4)GlcNAc(b1-3)Gal(b1-4)GlcNAc(b1-2)Man(a1-3)[GlcNAc(b1-3)Gal(b1-4)GlcNAc(b1-3)Gal(b1-4)GlcNAc(b1-3)Gal(b1-4)GlcNAc(b1-2)Man(a1-6)]Man(b1-4)GlcNAc(b1-4)GlcNAc
Procedure, shortened: as §1

[6] = molecular target: GlcNAc(b1-3)Gal(b1-4)GlcNAc(b1-3)Gal(b1-4)GlcNAc(b1-3)Gal(b1-4)GlcNAc(b1-3)Gal(b1-4)GlcNAc(b1-2)[GlcNAc(b1-3)Gal(b1-4)GlcNAc(b1-3)Gal(b1-4)GlcNAc(b1-3)Gal(b1-4)GlcNAc(b1-3)Gal(b1-4)GlcNAc(b1-6)]Man(a1-6)[GlcNAc(b1-3)Gal(b1-4)GlcNAc(b1-3)Gal(b1-4)GlcNAc(b1-3)Gal(b1-4)GlcNAc(b1-3)Gal(b1-4)GlcNAc(b1-2)Man(a1-3)]Man(b1-4)GlcNAc(b1-4)[Fuc(a1-6)]GlcNAc
Procedure, shortened: as §1

[7] = molecular target: GlcNAc(b1-3)Gal(b1-4)GlcNAc(b1-3)[GlcNAc(b1-3)Gal(b1-4)GlcNAc(b1-3)]GalNAc
Procedure, shortened: as §1

Kdn(a2-3)Gal(b1-3)GlcNAc = molecular target: Kdn(a2-3)Gal(b1-3)GlcNAc
Procedure, shortened: as §1

Kdn(a2-3)Gal(b1-4)GlcNAc = molecular target: Kdn(a2-3)Gal(b1-4)GlcNAc
Procedure, shortened: as §1

[8] = molecular target: Man(a1-3)[Man(a1-6)]Man(a1-6)[Man(a1-3)]Man(b1-4)GlcNAc(b1-4)GlcNAc
Procedure, shortened: as §1

[9] = molecular target: Neu5Ac(a2-3)Gal(b1-3)GlcNAc(b1-6)GalNAc
Procedure, shortened: as §1

[10] = molecular target: Neu5Ac(a2-3)Gal(b1-3)[Fuc(a1-4)]GlcNAc
Procedure, shortened: as §1

[11] = molecular target: Neu5Ac(a2-3)Gal(b1-4)[Fuc(a1-3)]GlcNAc
Procedure, shortened: as §1

[12] = molecular target: Neu5Ac(a2-3)Gal(b1-4)[Fuc(a1-3)]GlcNAc(b1-3)Gal(b1-4)GlcNAc
Procedure, shortened: as §1

[13] = molecular target: Neu5Ac(a2-6)Gal(b1-4)GlcNAc(b1-2)Man(a1-3)[GlcNAc(b1-4)][Neu5Ac(a2-6)Gal(b1-4)GlcNAc(b1-2)Man(a1-6)]Man(b1-4)GlcNAc(b1-4)GlcNAc
Procedure, shortened: as §1

[14] = molecular target: Neu5Ac(a2-6)Gal(b1-4)GlcNAc(b1-2)Man(a1-3)[Man(a1-6)]Man(b1-4)GlcNAc(b1-4)GlcNAc
Procedure, shortened: as §1

[15] = molecular target: Neu5Ac(a2-6)Gal(b1-4)GlcNAc(b1-2)Man(a1-6)Man(b1-4)GlcNAc(b1-4)GlcNAc
Procedure, shortened: as §1

[16] = molecular target: Neu5Ac(a2-6)Gal(b1-4)GlcNAc(b1-2)[Neu5Ac(a2-6)Gal(b1-4)GlcNAc(b1-4)]Man(a1-3)[GlcNAc(b1-4)][Neu5Ac(a2-6)Gal(b1-4)GlcNAc(b1-2)[Neu5Ac(a2-6)Gal(b1-4)GlcNAc(b1-6)]Man(a1-6)]Man(b1-4)GlcNAc(b1-4)GlcNAc
Procedure, shortened: as §1

[17] = molecular target: Neu5Ac(a2-6)Gal(b1-4)GlcNAc(b1-2)[Neu5Ac(a2-6)Gal(b1-4)GlcNAc(b1-4)]Man(a1-3)[GlcNAc(b1-4)][Neu5Ac(a2-6)Gal(b1-4)GlcNAc(b1-4)Man(a1-6)]Man(b1-4)GlcNAc(b1-4)GlcNAc
Procedure, shortened: as §1

[18] = molecular target: Neu5Ac(a2-6)GlcNAc(b1-4)GlcNAc(b1-4)GlcNAc
Procedure, shortened: as §1

[19] = molecular target: Neu5Ac(a2-8)Neu5Ac(a2-3)[GalNAc(b1-4)]Gal(b1-4)Glc
Procedure, shortened: as §1

[20] = molecular target: Neu5Ac9Ac(a2-3)Gal(b1-3)GlcNAc
Procedure, shortened: as §1

[21] = molecular target: Neu5Gc(a2-3)Gal(b1-3)GlcNAc
Procedure, shortened: as §1

B1: MXA PilAct-eGFP (Myxococcus xanthus), Q59589 (protein)
chain: MRVSRFNPRNRGFTLIELMIVVAIIGILAAIAIPNFIKFQARSKQSEAKTNLKALYTAQKSFFSEKDRYSDFANEIGFAPERGNRYGYRVSAAAGDCEVRNAADLPVPAAGVPCISNDSFRFGANSAIDDPTPVVARFVPQGAAGWNTTLGVQPTIADCPNCNFFAGARGNADNEATFDDWVIAGFEGSGQVGPCSEAGNVASGTPYNTRNDVACDGAAQ
- glycan array binding signal (z-score) (GalNAc(a1-3)GalNAc): -1.12
- glycan array binding signal (z-score) (GalNAc6S(b1-4)GlcNAc): 0.26
- glycan array binding signal (z-score) (Glc(b1-6)Glc): 1.37
- glycan array binding signal (z-score) [1]: -0.245
- glycan array binding signal (z-score) [2]: 0.596
- glycan array binding signal (z-score) [3]: 1.45
- glycan array binding signal (z-score) [4]: 0.002
- glycan array binding signal (z-score) [5]: 3.99
- glycan array binding signal (z-score) [6]: 3.85
- glycan array binding signal (z-score) [7]: -0.168
- glycan array binding signal (z-score) (Kdn(a2-3)Gal(b1-3)GlcNAc): 0.462
- glycan array binding signal (z-score) (Kdn(a2-3)Gal(b1-4)GlcNAc): -0.846
- glycan array binding signal (z-score) [8]: -0.784
- glycan array binding signal (z-score) [9]: -0.507
- glycan array binding signal (z-score) [10]: -0.236
- glycan array binding signal (z-score) [11]: -0.025
- glycan array binding signal (z-score) [12]: -0.9
- glycan array binding signal (z-score) [13]: -1.03
- glycan array binding signal (z-score) [14]: 3.09
- glycan array binding signal (z-score) [15]: 2.91
- glycan array binding signal (z-score) [16]: -0.369
- glycan array binding signal (z-score) [17]: -0.544
- glycan array binding signal (z-score) [18]: -0.645
- glycan array binding signal (z-score) [19]: 3.6
- glycan array binding signal (z-score) [20]: 4.29
- glycan array binding signal (z-score) [21]: 0.057
